Measurements from ChEMBL document CHEMBL3433997, “St. Jude Leishmania screening dataset” (2016).

What follows are compounds tested against Solute carrier family 2, facilitated glucose transporter member 1 (Homo sapiens) (UniProt P11166) (assay: ST_JUDE_LEISH: Cytotoxicity at 2uM final concentration against transgenic Leishmania Mexicana promastigotes LmGLUT1 that are glucose transport deficient and complemented with the human glucose transporter GLUT1. Activity is measured by DNA content using SYBR green in vitro).
Chain of Solute carrier family 2, facilitated glucose transporter member 1 (Homo sapiens) (P11166 whole entry): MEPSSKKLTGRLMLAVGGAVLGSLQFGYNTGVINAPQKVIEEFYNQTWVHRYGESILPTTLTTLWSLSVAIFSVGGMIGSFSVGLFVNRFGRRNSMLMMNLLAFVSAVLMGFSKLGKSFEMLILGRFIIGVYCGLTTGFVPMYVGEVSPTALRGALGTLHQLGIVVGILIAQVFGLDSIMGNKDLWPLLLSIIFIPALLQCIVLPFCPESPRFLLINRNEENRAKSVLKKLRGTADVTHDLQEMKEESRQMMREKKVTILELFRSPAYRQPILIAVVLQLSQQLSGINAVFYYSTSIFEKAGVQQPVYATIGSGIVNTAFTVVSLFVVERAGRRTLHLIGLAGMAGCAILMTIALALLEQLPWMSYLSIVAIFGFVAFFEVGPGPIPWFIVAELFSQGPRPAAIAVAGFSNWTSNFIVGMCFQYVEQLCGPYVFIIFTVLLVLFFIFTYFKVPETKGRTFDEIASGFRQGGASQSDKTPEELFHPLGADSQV
Assay type: functional
Work on `CCCCc1cc(N2CCC(NC(C)=O)C2)nc(Nc2ccc(C)cc2)n1` (stereo not given) yielded an inhibition of 10.9%. For `O=C(/C=C/c1ccc(Cl)c(Cl)c1)NCCCCCN1CCC(NC(=O)Nc2ccc(OC(F)F)cc2)CC1`, the inhibition was -1.59%. In the case of `COc1ccc2nccc(NCC3(O)CCN(CC(O)c4ccc5c(c4)NC(=O)CS5)CC3)c2n1` (stereo not given), the inhibition is reported as 3.39%. `CNC(=O)C(NC(=O)c1ccccc1C(=O)OC)c1ccccc1` (stereo not given) gave an inhibition of 1.77%. `CCCC(CNCc1cccc(C)c1)CNc1cc(=O)c2ccccc2[nH]1` (stereo not given) was tested, and the inhibition was 10.9%. `CCC(C(=O)Nc1ccccc1)n1nc(-c2ccc(C)c(S(=O)(=O)N3CCCCC3)c2)ccc1=O` (stereo not given) was tested, and the inhibition was 3.12%. `NOCCCOc1ccc(Cl)cc1` gave an inhibition of 4.86%. `O=C(Nc1ccc(Cl)c(Cl)c1)N[C@H]1CCN(CCCCCNC(=O)C2CC2c2ccc(Cl)c(Cl)c2)C1` (stereo not given in full) gave an inhibition of 12.3%. `Cn1nc(-c2ccc(CNC3CCc4ccccc43)cc2)c2cnc(NCCN3CCCC3)nc21` (stereo not given) was tested, and the inhibition was 2.93%. With `COC(=O)C1=CNC=C(C(=O)OC)C1c1ccc(Cl)c([N+](=O)[O-])c1` the inhibition was 10.8%. With `CC(=O)Nc1ncc(C(=O)Nc2ccc(-c3cccc(-c4nc5cc(C(F)(F)F)ccc5[nH]4)c3)cc2)s1` the inhibition was -2.18%. `Fc1ccc(C(OCC2CCCN(Cc3cccc4cccnc34)C2)c2ccc(F)cc2)cc1` (stereo not given) gave an inhibition of 2.49%. Compound `O=C(Nc1cccc(CN2CCCN(Cc3ccc(F)cc3)CC2)c1)c1ccc(Cl)c(Cl)c1` has an inhibition of 4.82%. `COc1ccc(NC(=O)Nc2cc(C)nc3ccccc23)cc1Cl` showed an inhibition of 9.47%. `CC(C)COc1ccc(Cl)cc1Cc1ccc(-c2nc3cc(CCN(C)C)ccc3[nH]2)o1` gave an inhibition of 2.44%. For `COc1ccc(N2CCN(CCCCNC(=O)c3ccc(NC(=O)c4cccc(Cl)c4)cc3)CC2)c(OC)c1`, the inhibition was 3.81%. Work on `Cc1nc(N)nc(N)c1CCCOc1ccccc1Cl` yielded an inhibition of 13.2%. Compound `Cc1noc(-c2ccc(O)cc2O)c1-c1ccc2c(c1)OCCCO2` has an inhibition of 0.11%. For `CCN1CCC(N(Cc2ccc(-c3ccc(C(F)(F)F)cc3)cc2)C(=O)Cn2c(CCc3cccc(F)c3F)cc(=O)c3c2CCCC3)CC1`, the inhibition was 0.35%. `CN1CCN(CCCN(Cc2cccc(-c3cccc(CNC4CCCC4)c3)c2)C(=O)/C=C/c2ccccc2)CC1` was tested, and the inhibition was -1.1%. In the case of `C=CCN1C(=O)CN(S(=O)(=O)c2ccc(-n3nc(C)cc3C)cc2)C1=S`, the inhibition is reported as 3.32%. For `c1ccc(Oc2ccc(Nc3nc(NCCc4c[nH]cn4)nc(NC4CCCC4)n3)cc2)cc1`, the inhibition was 5.3%. For `Cc1cccc2nc(-c3ccc(-c4cccc(NC(=O)Nc5cccc(C#N)c5)c4)cc3)[nH]c12`, the inhibition was 0.79%. With `CC(=O)Nc1nc(C(=O)Nc2ccc(-c3cccc(-c4nc5cc(C(F)(F)F)ccc5[nH]4)c3)cc2)cs1` the inhibition was 0.32%. For `CN(C)C1CCN(CC#Cc2cc3ncnc(Nc4ccc(OCc5cccc(F)c5)c(Cl)c4)c3s2)CC1`, the inhibition was 1.79%. `Cc1cc(NCCCN2CCCC2=O)n2c(nc3ccccc32)c1C#N` gave an inhibition of 0.96%. With `Cc1cccc2nc(O)c([N+](=O)[O-])c(O)c12` the inhibition was 2.09%. Work on `Cc1cc(O)c(CN(C)Cc2ccc3c(c2)OCO3)cc1C(C)C` yielded an inhibition of -0.84%. `CC(=O)Nc1ccc(NC(=O)c2cc(-c3ccc(C)cc3O)n[nH]2)cc1` was tested, and the inhibition was -0.23%. Work on `CCc1ccc(NC(=O)c2cccc(CN3CCCN(Cc4cccc(O)c4)CC3)c2)cc1` yielded an inhibition of 3.9%. `O=C(Cc1c[nH]cn1)Nc1cccc(-c2ccc(-c3nc4ccccc4[nH]3)cc2)c1` was tested, and the inhibition was 1.81%. `COc1ccc(NS(=O)(=O)c2ccc(Oc3nc(C)nc4sc5c(c34)CCCC5)cc2)cc1` was tested, and the inhibition was 3.13%. `Cc1nc2c(Nc3nc(-c4ccncc4)cs3)ncnc2n1-c1ccccc1Cl` was tested, and the inhibition was 45.1%. `COc1cccc(-c2csc(C(=O)NC3CCCCN(Cc4ccc(C(C)(C)C)cc4)C3)c2)c1` (stereo not given) gave an inhibition of 4.84%. Work on `Cc1ccc(C(=O)Nc2ccc(-c3nc4ccccc4[nH]3)cc2)cc1S(=O)(=O)N1CCOCC1` yielded an inhibition of 2.29%. For `COc1ccc(CON2C(=N)N=C(N)NC2(C)C)cc1OC`, the inhibition was -1.03%. `N#Cc1ccc(NC(=O)NC2CCN(CCCCCNC(=O)/C=C/c3ccc(Cl)c(Cl)c3)CC2)cc1` gave an inhibition of 3.11%. Work on `NC1=NC(c2ccccc2)(c2ccccc2)C(=O)N1CCCCc1ccccc1` yielded an inhibition of -0.67%. `Nc1oc2c(CN3CCCCCC3)c(O)ccc2c(=O)c1-c1nc2ccccc2s1` gave an inhibition of -1.92%. `Cc1cc(C(=O)NC2CCN(CC3(c4ccccc4)CCCCC3)CC2)on1` gave an inhibition of 1.62%.
